From the supplement of paper PMC9135407
Where “and” joins values, the source holds several entries; their conditions need not be identical. Equal values may be shown once. Where a name gives a salt, the structure may show the parent alone. In all, about 5,800 compounds went through this assay and about 620 (11%) showed activity. The full list was thinned out, with actives kept by preference. Unmarked numbers belong to inactive results.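 Rule for the calls: active = score above a cut-off or among the top three wells of a plate; in these data no inactive exceeds 0.85.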

Tested on: primary human hepatic stellate cells (donor 1)
Test: scaled lipid accumulation score (0 = DMSO-like, 1 = nortriptyline-like); higher = stronger HSC inactivation (lipid re-accumulation), active = hit call of the paper
Conditions: 48 h
[1] = library stock concentration: 1 mM
[2] = library stock concentration: 10 mM
[3] = library stock concentration: 3.33 mM

SMILES: CCCCCCCCCCCC1N[C@H](C(=O)O)CS1 (stereo not given in full)
- scaled lipid accumulation score [1]: ≤ 0

SMILES: CCCCC[C@H](O)/C=C/[C@@H]1[C@H](CCCCCCC(=O)O)[C@H](O)C[C@H]1O [8-iso Prostaglandin F1.beta.]
- scaled lipid accumulation score [1]: ≤ 0

SMILES: Cc1[nH]ccc2c1[nH]c1cc(=O)ccc12 [Harmol hydrochloride monohydrate]
- scaled lipid accumulation score: 0.689

SMILES: O=C(O)CCC/C=C\C[C@H]1C(=O)C=C[C@@H]1CC[C@@H](O)CCc1ccccc1 [17-phenyl trinor-13,14-dihydro Prostaglandin A2]
- scaled lipid accumulation score [1]: ≤ 0

SMILES: CNCc1ccc(C)c(NC(=O)c2ccc(Nc3nc(-c4ccccc4)c4ccccc4n3)cc2)c1 [listing 1 of 2 here]
- scaled lipid accumulation score [2]: 0.17

SMILES: CNCc1ccc(C)c(NC(=O)c2ccc(Nc3nc(-c4ccccc4)c4ccccc4n3)cc2)c1 [listing 2 of 2 here]
- scaled lipid accumulation score [3]: 1.14 (active)

SMILES: Cc1cc(Nc2ccc(NC(=O)c3ccc(Nc4ccnc5ccccc45)cc3)cc2)nc(N)n1
- scaled lipid accumulation score [3]: 0.147
- scaled lipid accumulation score [2]: ≤ 0

SMILES: CCC(C)(Oc1ccc(C2(c3ccc(OC(C)(CC)C(=O)O)cc3)CCCCC2)cc1)C(=O)O (stereo not given) [Clinofibrate]
- scaled lipid accumulation score [3]: ≤ 0
- scaled lipid accumulation score [2]: ≤ 0

SMILES: CNCC[C@@H](Oc1ccccc1C)c1ccccc1 [Atomoxetine HCl]
- scaled lipid accumulation score [3]: 0.319
- scaled lipid accumulation score [2]: 0.514

SMILES: CNCC[C@H](Oc1cccc2ccccc12)c1cccs1
- scaled lipid accumulation score [2]: 0.953 (active)

SMILES: CNCC[C@@H](Oc1ccccc1C)c1ccccc1 [Tomoxetine]
- scaled lipid accumulation score [2]: 0.59

SMILES: CN(C)[C@@H](CCOc1cccc2ccccc12)c1ccccc1 [Dapoxetine HCl]
- scaled lipid accumulation score [3]: 0.506
- scaled lipid accumulation score [2]: 0.625

SMILES: CNCC[C@@H](Oc1ccccc1C)c1ccccc1 [Atomoxetine hydrochloride]
- scaled lipid accumulation score (library stock concentration: 7.2 mM): 0.064

SMILES: CNCC[C@@H](Oc1ccccc1C)c1ccccc1 [Tomoxetine hydrochloride]
- scaled lipid accumulation score [2]: 0.484

SMILES: CNCCC(Oc1ccccc1OC)c1ccccc1 (stereo not given) [Nisoxetine hydrochloride]
- scaled lipid accumulation score: 0.246
- scaled lipid accumulation score [2]: 0.751 and 0.328

SMILES: CNCC[C@H](Oc1cccc2ccccc12)c1cccs1 [Duloxetine]
- scaled lipid accumulation score [2]: 1.39 (active)

SMILES: CNCC[C@H](Oc1cccc2ccccc12)c1cccs1 [Duloxetine HCl]
- scaled lipid accumulation score [3]: 0.357
- scaled lipid accumulation score [2]: 0.796

SMILES: CNCC[C@H](Oc1cccc2ccccc12)c1cccs1.Cl [Duloxetine hydrochloride]
- scaled lipid accumulation score (library stock concentration: 6 mM): 1.05 (active)

SMILES: Nc1n[nH]c(N)c1N=Nc1ccc(O)cc1 [Cdk9 Inhibitor II]
- scaled lipid accumulation score [3]: ≤ 0

SMILES: O=C(O)Cn1c(C(=O)Nc2nc(-c3ccccc3Cl)cs2)cc2ccccc21
- scaled lipid accumulation score [2]: ≤ -0.001

SMILES: CC1=CC(=O)C2=C(C)CC[C@@H]3[C@H](OC(=O)[C@H]3C)[C@@H]12 [Leucomisine]
- scaled lipid accumulation score: ≤ 0

SMILES: CCCCC[C@H](O)/C=C/[C@H]1C(=O)C[C@H](O)[C@@H]1CCCCCCC(=O)O [Prostaglandin D1]
- scaled lipid accumulation score [1]: 0.018

SMILES: CCCCC[C@H](O)/C=C/[C@H]1C(=O)C=C[C@@H]1C/C=C\CCCC(=O)O [Prostaglandin J2]
- scaled lipid accumulation score [1]: ≤ 0 and ≤ -0.021

SMILES: C[C@]1(O)C[C@@H](c2nc(-c3ccc4ccc(-c5ccccc5)nc4c3)c3c(N)nccn32)C1
- scaled lipid accumulation score (library stock concentration: 80 uM): 0.05
- scaled lipid accumulation score (library stock concentration: 400 uM): ≤ -0.009
- scaled lipid accumulation score (library stock concentration: 2 mM): ≤ -0.009
- scaled lipid accumulation score [2]: ≤ -0.009

SMILES: C[C@]1(O)C[C@@H](c2nc(-c3ccc4ccc(-c5ccccc5)nc4c3)c3c(N)nccn32)C1 [OSI-906 (Linsitinib)]
- scaled lipid accumulation score [3]: ≤ 0
- scaled lipid accumulation score [2]: ≤ 0

SMILES: Cl.O=S(=O)(c1cccc2c(Cl)cccc12)N1CCCNCC1 [ML 9 hydrochloride]
- scaled lipid accumulation score [2]: 0.941 (active)

SMILES: Cl.O=S(=O)(c1cccc2c(Cl)cccc12)N1CCCNCC1
- scaled lipid accumulation score [2]: 0.935 (active)

SMILES: NCCCCCCCCCCNS(=O)(=O)c1cccc2c(Cl)cccc12 [A-7 hydrochloride]
- scaled lipid accumulation score [2]: 0.41

SMILES: CC1CNCCN1S(=O)(=O)c1cccc2cnccc12 (stereo not given)
- scaled lipid accumulation score [2]: 0.081

SMILES: CCCCCCCC/C=C\CCCCCC(=O)OC [cis-7-Hexadecenoic Acid methyl ester]
- scaled lipid accumulation score [1]: ≤ 0

SMILES: CNc1nc(Nc2cn(C(C)(C)C#N)nc2C)ncc1C(F)(F)F
- scaled lipid accumulation score [3]: ≤ -0.009
- scaled lipid accumulation score [2]: 0.132

SMILES: N[C@@H]1[C@H]2CN(c3nc4c(cc3F)c(=O)c(C(=O)O)cn4-c3ccc(F)cc3F)C[C@@H]12 [Trovafloxacin mesylate]
- scaled lipid accumulation score [2]: 0.112

SMILES: CCCCCCCCCC(=O)NC(CN1CCOCC1)C(O)c1ccccc1 (racemic)
- scaled lipid accumulation score [1]: ≤ -0.021

SMILES: Cc1ccc(C(=O)Cn2c3c(sc2=N)CCCC3)cc1 [Pifithrin-.alpha.]
- scaled lipid accumulation score [1]: ≤ 0

SMILES: O=C(O)CCC/C=C\C[C@@H]1[C@@H](/C=C/[C@@H](O)CCc2cccc(C(F)(F)F)c2)[C@H](O)C[C@@H]1O [17-trifluoromethylphenyl trinor Prostaglandin F2.alpha.]
- scaled lipid accumulation score [1]: ≤ 0

SMILES: CCN(CC)C(=O)CCC/C=C\C[C@@H]1[C@@H](/C=C/[C@@H](O)CCc2ccccc2)[C@H](O)C[C@@H]1O [17-phenyl trinor Prostaglandin F2.alpha. diethyl amide]
- scaled lipid accumulation score [1]: ≤ 0

SMILES: CCS(=O)(=O)N(C)[C@H]1c2cc(C#N)ccc2OC(C)(C)[C@@H]1O [(-)-[3R,4S]-Chromanol 293B]
- scaled lipid accumulation score [2]: 0.037

SMILES: NC(CCC(=O)NC(CSN=O)C(=O)NCC(=O)O)C(=O)O [S-Nitroso-L-glutathione]
- scaled lipid accumulation score [1]: 0.026

SMILES: CNS(=O)(=O)c1ccc(NC(=O)c2ccccc2C(=O)O)cc1 [Phthalysulfathiazole]
- scaled lipid accumulation score (library stock concentration: 4.8 mM): ≤ 0

SMILES: N[C@@H](CO)c1ccccc1 [(R)-(-)-2-Phenylglycinol]
- scaled lipid accumulation score [1]: ≤ 0

SMILES: O=C1c2cccc(O)c2C(=O)c2c(O)cccc21 [Danthron]
- scaled lipid accumulation score (library stock concentration: 8.3 mM): 0.038

SMILES: O=C1C(SCCO)=C(SCCO)C(=O)c2ccccc21 [listing 1 of 3 here]
- scaled lipid accumulation score [2]: 1.2 (active)

SMILES: O=C1C(SCCO)=C(SCCO)C(=O)c2ccccc21 [listing 2 of 3 here]
- scaled lipid accumulation score (library stock concentration: 16.1 mM): 1.05 (active)

SMILES: O=C1C(SCCO)=C(SCCO)C(=O)c2ccccc21 [listing 3 of 3 here]
- scaled lipid accumulation score [2]: 0.156
